Paper PMC7819943, “Rice protein-binding microarrays: a tool to detect cis-acting elements near promoter regions in rice”
In all, about 35,000 sequences were measured (“fluorescence intensity (a.u.)”: median about 10,000, highest 2% from about 52,000 on). For the sample, the highest values were picked, then their nearest neighbours and some sequences at random.

What follows are sequences tested against T1, OsWOX13 (Oryza sativa, UniProt Q5QMM3 1-267) (assay: protein-binding microarray (RPBM); PBS, 2% BSA, 51.3 ng/ul salmon testes DNA, 50 uM zinc acetate, 200 nM TF, 25 C, 1 h; high values mean tight binding). Details: protein: recombinant; tags: N-terminal polyhistidine and DsRed monomer fusion (pET32a); label: CyDye5-dUTP incorporated in the synthesized complementary strand; 3' TTTTT single-stranded linker to array surface; dsDNA, one strand shown.
T1 sequence: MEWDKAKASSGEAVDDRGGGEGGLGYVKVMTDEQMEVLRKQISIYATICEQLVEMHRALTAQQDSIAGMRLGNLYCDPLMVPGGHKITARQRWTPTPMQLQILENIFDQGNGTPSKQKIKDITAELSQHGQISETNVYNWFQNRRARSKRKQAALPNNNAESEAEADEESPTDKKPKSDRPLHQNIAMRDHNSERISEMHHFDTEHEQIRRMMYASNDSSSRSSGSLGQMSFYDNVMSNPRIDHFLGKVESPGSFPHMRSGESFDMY
Method in brief: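 A custom Agilent array was converted to double-stranded form by primer extension with Cy5-dUTP and blocked with 2% BSA. Protein at 200 nM in PBS with 2% BSA, salmon testes DNA and 50 µM zinc acetate was applied for 1 h at 25 °C, followed by washing. The proteins were polyhistidine–DsRed N-terminal fusions of transcription factors, expressed in E. coli BL21-CodonPlus and Ni–NTA-purified. The binding signal is per-feature fluorescence intensity (arbitrary units) from an Axon 4000B scanner.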

Row | Sequence | binding signal
1 | TGGAATGATGTGATGGAAAAGTTGAAAGTTTGTGTGTGTACGGAGTCACCTAGTGCAG | 5390 fluorescence intensity (a.u.)
2 | GACAGGATTATCACCTATTTGTCAACAGTTCACCAGGAGCCGGAGTCACCTAGTGCAG | 3360 fluorescence intensity (a.u.)
3 | TAGATACGAAAATTAATTGGAATTTTGGATTTGGATGGGACGGAGTCACCTAGTGCAG | 24500 fluorescence intensity (a.u.)
4 | ATTTTGAAATTTTAATTTTAAAATTACATTTTGGGACAAACGGAGTCACCTAGTGCAG | 8130 fluorescence intensity (a.u.)
5 | AGGACATAATTTTAATGGGGAAATTGGTTCCATACCATCTCGGAGTCACCTAGTGCAG | 20500 fluorescence intensity (a.u.)
6 | AAGTGTTTGTAATTACTAAAATTTTGACATGAATTCAAATCGGAGTCACCTAGTGCAG | 8700 fluorescence intensity (a.u.)
7 | GATTAGGTTAATTGAGATCTGCCTTGCTCTGCTCTGCTCGCGGAGTCACCTAGTGCAG | 21500 fluorescence intensity (a.u.)
8 | ACTTCTATAATATATGTAAATTACCTTTTGGCTTTGCTGACGGAGTCACCTAGTGCAG | 4500 fluorescence intensity (a.u.)
9 | CGACTGATTGGTTGGGGTCATGGTTGGAACAAAATTTCCTCGGAGTCACCTAGTGCAG | 52800 fluorescence intensity (a.u.)
10 | TTTGATTTAATTTGTTCTGCAAACAGTCCGGAAAATGCCTCGGAGTCACCTAGTGCAG | 53500 fluorescence intensity (a.u.)
11 | ATGTTAATGCAAAATAAATTAAATACATAGCAAGGTACTACGGAGTCACCTAGTGCAG | 11200 fluorescence intensity (a.u.)
12 | TCGGTCTGCAAACAAATTGATTGATTTGTTTTCCTTTTGCCGGAGTCACCTAGTGCAG | 47100 fluorescence intensity (a.u.)
13 | CGACTGGATTGAAGCATTTTCTGCCTAGCTGTCTGTCTCTCGGAGTCACCTAGTGCAG | 10100 fluorescence intensity (a.u.)
14 | TAGATTGGCTATAGATGAATTGGAGCTAGTAGTTGGCTATCGGAGTCACCTAGTGCAG | 25400 fluorescence intensity (a.u.)
15 | ATATAAATTTGGAACAAATTCAACATCATGTTATCCTAGGCGGAGTCACCTAGTGCAG | 4060 fluorescence intensity (a.u.)
16 | CTCTCTAGTAATTATCCATGTGCTCGTCTGGTTGGATTGGCGGAGTCACCTAGTGCAG | 5240 fluorescence intensity (a.u.)
17 | TTTCTTGATTTGGTTGGGATTGGTTGTTCTTGGGCTTATCCGGAGTCACCTAGTGCAG | 24600 fluorescence intensity (a.u.)
18 | AACTAACAGATTATTCTATGTCGGTTTATTATAATCCAACCGGAGTCACCTAGTGCAG | 15700 fluorescence intensity (a.u.)
19 | CTTAATTAATTAATAGCAGCAGCAATGCCACTGTGGCCATCGGAGTCACCTAGTGCAG | 53500 fluorescence intensity (a.u.)

Row | Sequence | binding signal
20 | TAGATAAATTACCCTAAAATCCTGTAAAACTTCTGCATTTCGGAGTCACCTAGTGCAG | 3350 fluorescence intensity (a.u.)
21 | AAAATTGATATGTAATTATGACACACTTACGTCGGATATGCGGAGTCACCTAGTGCAG | 64500 fluorescence intensity (a.u.)
22 | AACTAATTAATTTATTGGCAGGCACTGGCCTACCAAACCTCGGAGTCACCTAGTGCAG | 53100 fluorescence intensity (a.u.)
23 | ATACTAATTATACGGTCACACCTATCCGTTGCATGATGCACGGAGTCACCTAGTGCAG | 21100 fluorescence intensity (a.u.)
24 | TGGACAACAATTCTTGATTGAATTTAATTAACGGATAACGCGGAGTCACCTAGTGCAG | 28000 fluorescence intensity (a.u.)
25 | ATTATATATTTAATAAAATTAATTTGGTGTTGTATATTTACGGAGTCACCTAGTGCAG | 8780 fluorescence intensity (a.u.)
26 | GCACCTTTCAAATTCATCTGATTTATGCATTCTTCTGTAACGGAGTCACCTAGTGCAG | 3340 fluorescence intensity (a.u.)
27 | TCAAACAAACCAATCAATCAATCAATCAGGGGATTCTTACCGGAGTCACCTAGTGCAG | 42300 fluorescence intensity (a.u.)
28 | TACACCTTTGACAGACAACAAAGCATTGAATCTTCTATGCCGGAGTCACCTAGTGCAG | 5260 fluorescence intensity (a.u.)
29 | GACAAATTATGGCATTTTAAAATCCAAAATATGGAAAGGGCGGAGTCACCTAGTGCAG | 14600 fluorescence intensity (a.u.)
30 | AGTAATTGATTAATTTTGTGACAGAGGTGGTCACTATATGCGGAGTCACCTAGTGCAG | 61000 fluorescence intensity (a.u.)
31 | TTCGTGCCTTTTGTTTGATAATTTCTTCATGCTATCTTTTCGGAGTCACCTAGTGCAG | 3660 fluorescence intensity (a.u.)
32 | TACAATCTGATTAATTAATTAGCACGGAAAATAATGTCAACGGAGTCACCTAGTGCAG | 59200 fluorescence intensity (a.u.)
33 | ATCTGTAATTTATTTTATTATTAGTCTACGCTTAATACTTCGGAGTCACCTAGTGCAG | 22000 fluorescence intensity (a.u.)
34 | ATATCAATCCGATGATATTAATTTTAGCAAATAAAATTTACGGAGTCACCTAGTGCAG | 5130 fluorescence intensity (a.u.)
35 | GAAATTAAACTAATATTTCGGCCCATCAAGGGCTCGCTTGCGGAGTCACCTAGTGCAG | 8580 fluorescence intensity (a.u.)
36 | TCTAATTACTTCATGATTTGATAATTTGGTGTTACAGTAACGGAGTCACCTAGTGCAG | 52400 fluorescence intensity (a.u.)
37 | AGTGATTAGTAGCAGCAGAAAGAGTGGAAGATTTAGAGGACGGAGTCACCTAGTGCAG | 17800 fluorescence intensity (a.u.)
